Outcome and AC50 data for six compounds are collected here from PubChem BioAssay (EPA / NIEHS).

The nature of assay [1]: APR_HepG2_P-H2AX_72hr: Apredica 72-hour HepG2 Assay for H2AX Phosphorylation (AID 2282916).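 Further: phospho-histone H2A.x immunostain intensity per cell marking DNA damage.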 Particulars: imaging, actives raise or lower the signal. An outline of the steps: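 HepG2 human liver cells were exposed for 72 hr to compounds at 0.39–200 uM (10 concentrations, duplicate per plate) in 0.5% v/v DMSO. Fixed, permeabilized cells were immunolabeled for phospho-histone H2A.x with Hoechst 33342 and imaged by HCS fluorescence; bidirectional fit versus DMSO.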

Assay [2] in a line: APR_HepG2_MitoMembPot_72hr: Apredica 72-hour HepG2 Assay for Mitochondrial Membrane Potential (AID 2282917). Particulars: imaging, actives raise or lower the signal. Put shortly: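 HepG2 cells dosed 72 hr with compound at 0.39–200 uM in duplicate, 0.5% v/v DMSO final. Mitochondria stained with 250 nM MitoTracker Red CMXRos for 30 min before formaldehyde fixation, imaged by high-content fluorescence; bidirectional fit versus DMSO.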

The nature of assay [3]: APR_HepG2_MitoticArrest_72hr: Apredica 72-hour HepG2 Assay for Mitotic Arrest (AID 2282918). Particulars: high-content imaging, actives raise or lower the signal. Put shortly: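 HepG2 cells treated 72 h at 0.39–200 uM, 0.5% DMSO final; formaldehyde-fixed, stained with Hoechst 33342 and phospho-histone H3 antibody, imaged by high-content fluorescence; bidirectional fit versus DMSO.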

Assay [4] is described as follows: APR_HepG2_MicrotubuleCSK_72hr: Apredica 72-hour HepG2 Assay for Microtubule CSK Stabilty (AID 2282919). The settings on record: HepG2 microtubule cytoskeleton, high-content imaging, actives raise or lower the signal. Put shortly: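 HepG2 cells were exposed 72 hr to compound at 0.39–200 uM in duplicate (0.5% DMSO final), then fixed and permeabilized. Alpha-tubulin immunofluorescence was imaged by high-content microscopy, with bidirectional fitting against DMSO and taxol as positive control.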

Assay [5] is described as follows: APR_HepG2_P-H2AX_24hr: Apredica 24-hour HepG2 Assay for H2AX Phosphorylation (AID 2282920). Particulars: high-content imaging, actives raise or lower the signal. Put shortly: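 HepG2 cells dosed 24 h at 0.39–200 uM (10 points, duplicate, 0.5% DMSO final). Formaldehyde-fixed and permeabilized, then immunostained for phospho-H2A.x with Hoechst. Fluorescence quantified by high-content imaging, fitted bidirectionally versus DMSO.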

The nature of assay [6]: APR_HepG2_StressKinase_72hr: Apredica 72-hour HepG2 Assay for Stress Kinase (AID 2282921). Particulars: HepG2 stress kinase (phospho-c-Jun) imaging, actives raise or lower the signal. Put shortly:
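Cells were exposed for 72 h to ten concentrations (0.39–200 uM, duplicate) at 0.5% v/v DMSO final, then fixed with 3.7% formaldehyde, permeabilized and immunostained for phospho-c-Jun (Cy3 secondary) with Hoechst nuclear counterstain.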

Assay [7] is described as follows: APR_HepG2_StressKinase_24hr: Apredica 24-hour HepG2 Assay for Stress Kinase (AID 2282922). Particulars: HepG2 stress kinase (phospho-c-Jun) imaging, actives raise or lower the signal. An outline of the steps:
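HepG2 cells exposed 24 h to 0.39–200 uM compound in duplicate (0.5% v/v DMSO final). Cells fixed in 3.7% formaldehyde, permeabilized and immunostained for phospho-c-Jun; read by high-content fluorescence imaging, fitted bidirectionally against DMSO.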

The nature of assay [8]: APR_HepG2_p53Act_72hr: Apredica 72-hour HepG2 Assay for p53 Activation (AID 2282923).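 Further: average cellular p53 protein immunofluorescence intensity in HepG2 cells.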 Particulars: high-content imaging, actives raise or lower the signal. An outline of the steps:
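Cells were dosed for 72 hr with compounds at 0.39–200 uM in duplicate (final DMSO 0.5% v/v), then fixed in 3.7% formaldehyde, permeabilized with Triton X-100 and immunostained for p53 (Cy5) with Hoechst 33342 nuclear counterstain.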

Assay [9] is described as follows: APR_HepG2_MitoMass_72hr: Apredica 72-hour HepG2 Assay for Mitochondrial Mass (AID 2282924).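 Further: MitoTracker Red CMXRos stain intensity per cell imaged as mitochondrial mass.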 The settings on record: high-content imaging, actives raise or lower the signal. An outline of the steps:
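HepG2 cells dosed 72 hr at 0.39–200 uM (0.5% DMSO), in duplicate. MitoTracker Red CMXRos 250 nM loaded 30 min before formaldehyde fixation; high-content fluorescence imaging, bidirectional fit versus DMSO.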

Assay [10] in a line: APR_HepG2_NuclearSize_72hr: Apredica 72-hour HepG2 Assay for Nuclear Size (AID 2282925). Particulars: high-content imaging, actives raise or lower the signal. Put shortly: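 HepG2 cells dosed 72 h at 0.39–200 uM (10 concentrations, duplicate) in 0.5% v/v DMSO final. Fixed, Hoechst 33342-stained nuclei imaged; nuclear diameter measured by automated image analysis. Bidirectional fit versus DMSO.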

Assay [11] in a line: ATG_CRE_CIS: Attagene CIS-FACTORIAL HepG2 Assay for human cAMP Responsive Element (CRE) binding protein 3 (AID 2282926). The settings on record: HepG2 CRE cis-reporter, Attagene multiplexed mRNA; actives raise or lower the signal. An outline of the steps:
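HepG2 cells transiently transfected with cis-element-driven multiple reporter transcription units; CRE reporter mRNA measured 24 h after dosing by RT-PCR, 6-FAM labelling, HpaI digestion and capillary electrophoresis. Bidirectional fit versus DMSO baseline.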

In assay [12] the target is CCAAT/enhancer-binding protein beta (Homo sapiens) (UniProt P17676). The assay can be described thus: ATG_C_EBP_CIS: Attagene CIS-FACTORIAL HepG2 Assay for human CCAAT/Enhancer Binding Protein (C/EBP) beta (AID 2282927). The settings on record: HepG2 Attagene cis-factorial transcription factor reporter; actives raise or lower the signal. An outline of the steps: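 Transiently transfected HepG2 (MRTU library, endogenous TF-driven promoters); 24 h dosing; total RNA → oligo(dT) RT → PCR → 6-FAM primer extension → HpaI digest → CE; fit bidirectionally vs DMSO.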

A short description of assay [13]: ATG_CMV_CIS: Attagene CIS-FACTORIAL HepG2 Assay for human CMV (Internal Marker) (AID 2282928).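 Further: endpoint acts as a background internal control marker rather than a target.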 The settings on record: HepG2 CMV promoter reporter, transcription factor profiling; actives raise or lower the signal. Put shortly: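 Cell system: HepG2, transiently transfected multiple reporter units under cis promoters. Exposure: 24 h. Detection: RT-PCR, FAM labeling, HpaI digestion, capillary electrophoresis. Analysis: bidirectional, DMSO baseline.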

Assay [14] is described as follows: ATG_DR4_LXR_CIS: Attagene CIS-FACTORIAL HepG2 Assay for human Liver X Receptor (LXR), DR4 submotif (AID 2282929). The settings on record: HepG2 Attagene DR4 cis-reporter, mRNA transcription; actives raise or lower the signal. An outline of the steps:
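Transiently transfected HepG2 liver cells; cis-regulated reporters; 24 h dosing. RT-PCR plus CE read-out of reporter mRNA. DMSO baseline, bidirectional curve fitting.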

Assay [15] deals with Aryl hydrocarbon receptor (Homo sapiens) (UniProt P35869). Briefly: ATG_Ahr_CIS: Attagene CIS-FACTORIAL HepG2 Assay for human Aryl Hydrocarbon Receptor (Ahr) (AID 2282930). Particulars: HepG2 AhR cis-factorial reporter transcription; actives raise or lower the signal. An outline of the steps: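 Read-out: reporter mRNA quantified by RT-PCR with fluorescent primer extension and capillary electrophoresis. Human HepG2 liver cells carried transfected cis-promoter reporter units and were exposed to chemical for 24 h; gain or loss fitted relative to DMSO.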

A short description of assay [16]: ATG_AP_1_CIS: Attagene CIS-FACTORIAL HepG2 Assay for human Activator Protein 1 (AP-1) (AID 2282931). Particulars: HepG2 Attagene cis-factorial AP-1 reporter mRNA; actives raise or lower the signal. Put shortly: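 We transfected HepG2 cells transiently with a set of cis-regulated reporter transcription units, dosed them for 24 h, and quantified reporter mRNA via RT-PCR and capillary electrophoresis, scoring gain or loss of signal relative to DMSO.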

The nature of assay [17]: ATG_AP_2_CIS: Attagene CIS-FACTORIAL HepG2 Assay for human Activator Protein 2 (AP-2) (AID 2282932). Particulars: HepG2 AP-2 cis-reporter, Attagene transcription factor profiling; actives raise or lower the signal. Put shortly:
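Multiplexed mRNA reporter assay in HepG2: cis-regulated units report endogenous factor activity after 24 h treatment. Fluorescence from capillary electrophoresis of RT-PCR products gives the signal, with DMSO as baseline.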

Assay [18] in a line: ATG_BRE_CIS: Attagene CIS-FACTORIAL HepG2 Assay for human Bone Morphogenetic Protein (BMP) Response Element (BRE) (AID 2282933). The settings on record: HepG2 BMP response element reporter, Attagene transcription factor profiling; actives raise or lower the signal. Put shortly:
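A HepG2 multiplex reporter system measured inducible reporter mRNA 24 h post-dosing. Detection: RT-PCR, 6-FAM primer extension, HpaI digestion, capillary electrophoresis. Activity fitted bidirectionally relative to DMSO.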

In assay [19] the target is Retinoic acid receptor alpha (Homo sapiens) (UniProt P10276). Briefly: ATG_DR5_RAR_CIS: Attagene CIS-FACTORIAL HepG2 Assay for human Retinoic Acid Receptor Alpha (RARE), DR5 submotif (AID 2282934). The settings on record: HepG2 Attagene cis-factorial RARE DR5 reporter, mRNA; actives raise or lower the signal. Put shortly:
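Read-out: DR5-driven reporter transcript measured by RT-PCR, 6-FAM primer extension, HpaI digest and capillary electrophoresis. Human HepG2 liver cells carry transiently transfected cis-element reporter constructs; dosing lasts 24 h. Gain or loss of signal fitted against DMSO baseline.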

The nature of assay [20]: APR_HepG2_CellLoss_72hr: Apredica 72-hour HepG2 Assay for Cell Loss (AID 2282915). Particulars: high-content imaging. Put shortly: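 HepG2 cells exposed 72 h to compound at 0.39–200 uM (10 concentrations, duplicate) in 0.5% DMSO. Fixed with 3.7% formaldehyde and Hoechst 33342-stained. Imaged at 20x; nuclear count gives cell number, fitted bidirectionally versus DMSO.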

“And” between values parts separate entries of the source, which are not always exact repeats. Identical values can stand only once. More than one record can exist for a structure, and the calls need not agree. The source made the active and inactive calls. How the source made its calls: active means hit-call score of the fitted dose curve at least 0.9, where 1 is the maximum; inactive means score below 0.9.

Sequence of CCAAT/enhancer-binding protein beta (Homo sapiens) (P17676 whole entry, looked up): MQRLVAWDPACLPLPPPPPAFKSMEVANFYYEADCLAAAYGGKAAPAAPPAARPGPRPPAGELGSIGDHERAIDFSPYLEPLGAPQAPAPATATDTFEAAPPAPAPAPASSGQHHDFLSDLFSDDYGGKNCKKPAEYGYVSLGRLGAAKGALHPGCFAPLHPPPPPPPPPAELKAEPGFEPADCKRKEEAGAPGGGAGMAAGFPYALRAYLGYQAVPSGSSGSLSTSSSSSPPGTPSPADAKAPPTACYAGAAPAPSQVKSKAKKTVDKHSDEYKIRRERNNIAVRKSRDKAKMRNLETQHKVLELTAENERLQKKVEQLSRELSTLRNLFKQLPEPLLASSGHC
Sequence of Retinoic acid receptor alpha (Homo sapiens) (P10276 whole entry, looked up): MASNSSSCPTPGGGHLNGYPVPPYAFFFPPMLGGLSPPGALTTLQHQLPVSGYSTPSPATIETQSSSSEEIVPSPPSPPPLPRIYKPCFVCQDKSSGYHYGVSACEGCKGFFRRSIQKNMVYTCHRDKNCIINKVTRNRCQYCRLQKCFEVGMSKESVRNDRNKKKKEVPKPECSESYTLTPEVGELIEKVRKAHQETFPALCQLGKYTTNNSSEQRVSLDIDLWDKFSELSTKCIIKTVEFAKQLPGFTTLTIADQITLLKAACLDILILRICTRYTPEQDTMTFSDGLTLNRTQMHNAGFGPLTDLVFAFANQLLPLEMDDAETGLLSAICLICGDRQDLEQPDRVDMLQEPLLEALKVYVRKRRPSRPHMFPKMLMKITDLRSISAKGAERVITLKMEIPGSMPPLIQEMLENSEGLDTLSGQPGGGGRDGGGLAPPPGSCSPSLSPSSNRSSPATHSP
Sequence of Aryl hydrocarbon receptor (Homo sapiens) (P35869 whole entry, looked up): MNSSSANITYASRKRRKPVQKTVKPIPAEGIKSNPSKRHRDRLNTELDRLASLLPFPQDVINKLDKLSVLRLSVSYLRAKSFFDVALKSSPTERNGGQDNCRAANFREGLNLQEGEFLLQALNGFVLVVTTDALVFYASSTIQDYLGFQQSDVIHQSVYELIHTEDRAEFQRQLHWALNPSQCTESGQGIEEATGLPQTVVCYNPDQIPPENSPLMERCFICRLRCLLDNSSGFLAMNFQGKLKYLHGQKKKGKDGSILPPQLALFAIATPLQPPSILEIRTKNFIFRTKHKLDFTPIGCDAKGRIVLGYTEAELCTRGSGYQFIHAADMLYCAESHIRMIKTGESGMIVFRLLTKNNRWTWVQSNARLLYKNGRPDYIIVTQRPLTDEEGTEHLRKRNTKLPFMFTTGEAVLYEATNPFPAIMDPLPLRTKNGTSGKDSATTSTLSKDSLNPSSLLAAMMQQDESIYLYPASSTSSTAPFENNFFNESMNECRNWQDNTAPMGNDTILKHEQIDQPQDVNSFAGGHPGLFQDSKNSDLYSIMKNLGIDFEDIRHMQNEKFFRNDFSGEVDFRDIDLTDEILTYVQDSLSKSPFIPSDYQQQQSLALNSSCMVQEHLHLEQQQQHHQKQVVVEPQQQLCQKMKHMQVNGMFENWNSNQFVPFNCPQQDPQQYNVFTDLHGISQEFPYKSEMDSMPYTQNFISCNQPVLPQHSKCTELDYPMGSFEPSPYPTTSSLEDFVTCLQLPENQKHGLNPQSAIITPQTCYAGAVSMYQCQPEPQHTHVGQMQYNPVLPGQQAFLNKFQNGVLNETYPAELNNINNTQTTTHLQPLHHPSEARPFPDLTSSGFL

In the case of `COc1nn(CSP(=S)(OC)OC)c(=O)s1`, the compound was called inactive in [1], in [2], in [3], in [4], in assay [5] and in assay [6]. Further, the call in [7], in [8], in [9], in assay [10], in assay [11] and in assay [12] was inactive. Further, the result in assay [13], in assay [14], in assay [15], in [16], in assay [17] and in assay [18] was inactive. Moreover, the outcome in [19] was inactive.

Take `Clc1ccccc1-c1nnc(-c2ccccc2Cl)nn1`: the AC50 is 39.7 µM (active) in assay [20], 46.4 µM (active) in assay [1] and 12.8 µM (active) in [4]. For the same compound, the call in assay [2], in assay [3], in assay [5], in assay [6], in assay [7] and in assay [9] was inactive. In addition, the compound was called inactive in [10], in assay [11], in assay [12], in [13], in [14] and in [15]. Besides, the call in assay [16], in [17], in [18] and in assay [19] was inactive.

Take `CC(C)(C)C(O)/C(=C\c1ccc(Cl)cc1Cl)n1cncn1` (stereo not given): the call in assay [1], in [2], in assay [3], in assay [5], in assay [6] and in assay [7] was inactive. Further, the call in [8], in [9], in assay [10], in assay [11], in [12] and in assay [13] was inactive. Besides, the compound was classed as inactive in assay [14], in assay [15], in assay [16], in [17], in [18] and in [19]. In addition, the AC50 in [4] was 175 µM (active).

In the case of `COC(=O)c1ccccc1S(=O)(=O)NC(=O)Nc1nc(C)nc(OC)n1`, the compound was called inactive in assay [20], in assay [1], in assay [2], in [3], in [4] and in [5]. Moreover, the compound was called inactive in [6], in assay [7], in assay [8], in assay [9], in assay [10] and in assay [11]. Besides, the result in [12], in assay [13], in assay [14], in [15], in assay [16] and in assay [17] was inactive. The call in assay [18] and in [19] was inactive. For the same compound, the figures for the AC50 in assay [16] and in [18] were 63.1 µM (active) and 27.1 µM (active), respectively.

In the case of `OCCOc1ccccc1`, the call in [1], in assay [2], in assay [3], in assay [4], in [5] and in assay [6] was inactive. In addition, the call in assay [7], in assay [8], in assay [9], in assay [10], in assay [11] and in assay [12] was inactive. In addition, the result in assay [13], in assay [14], in assay [15], in [16], in assay [17] and in assay [18] was inactive. Moreover, in assay [19], the compound was classed as inactive.

On to `O=S(=O)(O)C(F)(F)C(F)(F)C(F)(F)C(F)(F)C(F)(F)C(F)(F)C(F)(F)C(F)(F)F`, for which the half-maximal activity concentration (AC50) was 104 µM (active) and 9.71 µM (active) and 107 µM (active) in assay [1]; 111 µM (active) in assay [4]; 108 µM (active) [middle of 4 runs] in assay [5]; 111 µM (active) and 107 µM (active) in [6]; 5.6 µM (active) and 106 µM (active) in assay [8]; 110 µM (active) and 9.67 µM (active) in assay [10]. Further, the concentration at half-maximal activity (AC50) in [11] is 142 µM (active) and 53.4 µM (active); in assay [13], 61.4 µM (active) and 191 µM (active) and 89.9 µM (active); in [15] it was 180 µM (active) and 40.3 µM (active); in [17], 140 µM (active) and 26.8 µM (active). The compound was classed as inactive in assay [1], in assay [2], in assay [3], in assay [4], in assay [5] and in [6]. The compound was classed as inactive in assay [7], in assay [8], in [9], in assay [10], in [11] and in assay [12]. Further, the call in [13], in [14], in [15], in [17] and in assay [18] was inactive.

As a reminder, the AC50 is the midpoint of the concentration-response curve, whichever way the signal moves.
